From PubChem BioAssay (NCATS)
Unmarked numbers belong to inactive results. Results filed as inconclusive are left out. A call without a number means that no potency is given here. The source made the active and inactive calls. Unless noted, calls follow the shape of the dose curve; as a rule, active = well fitted curve in the direction sought with a large enough effect; inconclusive = small, poorly fitted or top-dose-only effect, or another doubt; inactive = no such curve, though single readings can be large; an effect the other way counts as inactive or inconclusive.

Columns and labels:
[1] = AP1 Signaling Pathway (AID 357; active = well fitted curve in either direction with a large enough effect, not every such curve was filed as active;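 also: ME-180 reporter cells stimulated with EGF at its EC50 level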); conditions: ME-180 AP-1-bla reporter, EGF-induced, beta-lactamase ratio, 5 h; at 38 µM (top of the series)
In short: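 Cells are seeded overnight, exposed to compound titrations and an EC50 level of EGF for 5 hours at 37 °C, then loaded with CCF4 dye for 2.5 hours. Beta-lactamase activity under the AP-1 element is read as a blue/green ratio.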

[2] = biological target: Cytochrome P450 1A2 (Homo sapiens) (UniProt P05177); test: p450-cyp1a2 (AID 410; calls by dose curve; also: potency is read from the fitted curve at half-maximal effect)
In short: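 20nM CYP1A2, 100uM Luciferin-ME (=Km), 100mM KPO4; cpd 10 min RT; +NADPH regen, 60 min RT; stop/detect 20 min; luminescence. Normalized to furafylline 57 uM = full inhibition.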

[3] = Stat Signaling Pathway (AID 446; active = well fitted curve in either direction with a large enough effect, not every such curve was filed as active;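 also: ME-180 cervical cancer cells given 40 pM IL-6 alongside compound; SIE-controlled beta-lactamase reporter measured as 460/530 nm FRET emission ratio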); conditions: ME-180 (cervical carcinoma) SIE beta-lactamase reporter, IL-6 stimulated, 5 h; at 38 µM (top of the series)
In short: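 Normalization used AC90 stimulation (300 pM IL-6) and AC90 inhibition (125 nM pan-JAK inhibitor at 40 pM IL-6). The underlying signal is SIE-driven beta-lactamase in ME-180 cells after 5 h IL-6 exposure with compound.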

[4] = biological target: Glucocorticoid receptor (Homo sapiens) (UniProt P04150); test: GR-GFP Redistribution (AID 450;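 active = compounds whose dose series gives a full or clear partial fitted curve of increased nuclear translocation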; also: potency is read from the fitted curve at half-maximal effect); conditions: U2OS GR-GFP nuclear translocation, laser cytometry, 2 h
[5] = biological target: Glucocorticoid receptor (Homo sapiens) (UniProt P04150); test: GR-EFC Redistribution (AID 451; calls by dose curve; also: potency is read from the fitted curve at half-maximal effect); conditions: CHO-K1 GR-EFC translocation, beta-gal luminescence, 2 h
In short: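 CHO-K1 cells expressing nuclear EA and GR-ED fragments of b-gal; compounds titrated up to 46 uM final, 2 h at 37 C. GR nuclear translocation read as complemented b-gal luminescence after 1 h RT detection.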

[6] = biological target: Mitogen-activated protein kinase 10 (Mus musculus) (UniProt Q61831); test: JNK3 AlphaScreen Assay (AID 530; active = well fitted curve in either direction with a large enough effect, not every such curve was filed as active;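 also: kinase came from lysate of stimulated human HepG2 cells; signal reports phosphorylation of biotinylated GST-cJun 1-79 at Ser73 with 10 µM ATP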)
In short: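 HepG2 lysate (IL-1b/TNFa pre-activated) + biotin-GST-cJun 1-79 + anti-pSer73 cJun; cpd titration, 15 min RT; ATP 10 uM start; Tris pH 7.6, MgCl2, DTT, vanadate; beads in EDTA buffer; AlphaScreen.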

[7] = biological target: 3',5'-cyclic-AMP phosphodiesterase 4B (Homo sapiens) (UniProt Q07343); test: qHTS Assay for Inhibitors of PDE-IV (AID 607; active = well fitted activation curve with a large enough effect in the main read-out, with a control signal flat, not every such curve was filed as active)
In short: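 HEK293 ACTOne cells with CNG channel (1000/well), endogenous PDE4; membrane potential dye, compounds up to 22.9 uM final. Fluorescence Ex 535/Em 590; RO 20-1724 (100 uM final) as reference.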

[8] = biological target: Guanine nucleotide-binding protein G(i) subunit alpha-1 (Homo sapiens) (UniProt P63096); test: qHTS Assay for Inhibitors of RGS12 GoLoco Motif Activity (Green Fluorophore) (AID 879);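 also: negative values mean loss of peptide binding seen as reduced polarization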
In short: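 A drop in FITC polarization marked displacement of the FITC-tagged RGS12 GoLoco peptide (10 nM) from Gαi1 (50 nM). Compounds were incubated 10 min at room temperature in Tris pH 7.5 buffer containing 150 mM NaCl, 0.1 mM GDP and 0.05% NP40; unlabeled peptide titration served as control.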

[9] = biological target: Cytochrome P450 3A4 (Homo sapiens) (UniProt P08684); test: qHTS Assay for Activators of Cytochrome P450 3A4 (AID 885); also: nearly all actives have a fitted effect of over 65% in size
In short: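 Human CYP3A4 dealkylates Luciferin-PPXE to luciferin, which luciferase detection converts to light. Substrate was at its KM (25uM), buffer 200mM KPO4, reaction 60 min at RT.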

[10] = biological target: Pyruvate kinase (Leishmania mexicana) (UniProt Q27686); test: qHTS Validation Assay for Inhibitors of Leishmania Mexicana Pyruvate Kinase (AID 945)
In short: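 Purified LmPYK (E451W mutant, 0.2 nM) was incubated 1 h at room temperature with 0.5 mM PEP and 0.1 mM ADP in 50 mM imidazole pH 7.2, 50 mM KCl, 7 mM MgCl2; ATP formed was read by PKLight luminescence, normalized to DMSO wells.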

[11] = biological target: Pyruvate kinase PKM (Homo sapiens) (UniProt P14618); test: qHTS Assay for Activators of Human Muscle Pyruvate Kinase (AID 954; active = well fitted curve in the direction sought with a large enough effect, not every such curve was filed as active)
In short: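 Compound pinned into substrate mix (0.5 mM PEP, 0.1 mM ADP), then 0.1 nM PKM2 added; 1 h, RT. Stop/detection luciferase reagent added, luminescence read. Normalized to no-inhibition and no-enzyme or reference-inhibitor controls.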

[12] = biological target: Alpha-galactosidase A (Homo sapiens) (UniProt P06280); test: Counterscreen for Glucocerebrosidase Inhibitors: qHTS Assay for Human alpha-Galactosidase at pH 4.5 (AID 992)
In short: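 Steps: enzyme (2 nM final), then compound across 0.7 nM to 77 uM, then 80 uM fluorogenic galactopyranoside substrate; incubate 20 min at room temperature; quench at pH 10; measure fluorescence at 365/440 nm.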

[13] = biological target: alpha-glucosidase (Oryza sativa, rice) (UniProt Q653V4); test: Counterscreen for Glucocerebrosidase Inhibitors: qHTS Assay for Rice alpha-Glucosidase at pH 5.0 (AID 997)
In short: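 Endpoint fluorogenic assay at pH 5.0: compounds (0.7 nM to 77 uM) titrated against 4 nM rice enzyme and 400 uM 4-MU-alpha-glucoside for 20 min at room temperature; NaOH/glycine stop, read ex 365/em 440 nm, Hill-fitted AC50.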

[14] = Validation of Assay for Modulators of Lamin A Splicing (AID 1459; active = well fitted curve in the direction sought with a large enough effect in the signal ratio; the % refers to the signal ratio;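 also: cells exposed to compound for two days before reading; ratio rise marks activators and ratio drop marks inhibitors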)
In short: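 Dual-reporter HeLa S3 line (lamin A-EGFP minigene, DsRed2) treated with compounds 48 hrs, 0.5% DMSO final. Endpoint: EGFP/DsRed2 total intensity ratio from laser-scanning microplate cytometry.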

[15] = biological target: DNA repair nuclease/redox regulator APEX1 (Homo sapiens) (UniProt P27695); test: qHTS Validation Assay for Inhibitors of the Human Apurinic/apyrimidinic Endonuclease 1 (APE1) (AID 1705;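 also: TAMRA fluorescence gain over two minutes as APE1 cuts a quenched THF abasic duplex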)
In short: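 Substrate: 50 nM final fluorophore/quencher THF-abasic duplex. Enzyme preincubated with compounds 15 min, RT. Progress derived from fluorescence difference, third minus first kinetic read.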

[16] = Counterscreen for APE1 Inhibitors: Fluorescent Dye Displacement Validation Assay (AID 1707)
In short: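 Reaction mixture of 250 nM Thiazole Orange and 50 nM double-stranded abasic-site DNA was dispensed, compounds were pin-transferred, and fluorescence was read at endpoint (480 nm ex, 540 nm em). Reduced fluorescence indicated dye displacement by DNA binding.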

[17] = qHTS for differential inhibitors of proliferation of Plasmodium falciparum line 7G8 (AID 1815);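 also: potency is read from the fitted curve at half-maximal effect; parasite growth measured after three days of incubation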
[18] = qHTS for differential inhibitors of proliferation of Plasmodium falciparum line D10 (AID 1877);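 also: parasites grown with compound for 72 h before DNA staining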
[19] = qHTS for differential inhibitors of proliferation of Plasmodium falciparum line Dd2 (AID 1882); conditions: Potency: Plasmodium falciparum Dd2 proliferation inhibition;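 also: compound exposure of 72 h on infected erythrocytes; nearly all actives have a fitted effect of over 65% in size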
In short: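 RBC culture, 0.3% parasitemia / 2.5% Hct final; cpd added by pin tool in DMSO; 72 h, 37 C, 5% CO2; lysis buffer + SYBR Green I, o/n RT dark; FI 485/535; norm. to artemisinin 0.29 uM and DMSO.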

Sequence of Glucocorticoid receptor (Homo sapiens) (P04150 whole entry, looked up, the tested form may be a part): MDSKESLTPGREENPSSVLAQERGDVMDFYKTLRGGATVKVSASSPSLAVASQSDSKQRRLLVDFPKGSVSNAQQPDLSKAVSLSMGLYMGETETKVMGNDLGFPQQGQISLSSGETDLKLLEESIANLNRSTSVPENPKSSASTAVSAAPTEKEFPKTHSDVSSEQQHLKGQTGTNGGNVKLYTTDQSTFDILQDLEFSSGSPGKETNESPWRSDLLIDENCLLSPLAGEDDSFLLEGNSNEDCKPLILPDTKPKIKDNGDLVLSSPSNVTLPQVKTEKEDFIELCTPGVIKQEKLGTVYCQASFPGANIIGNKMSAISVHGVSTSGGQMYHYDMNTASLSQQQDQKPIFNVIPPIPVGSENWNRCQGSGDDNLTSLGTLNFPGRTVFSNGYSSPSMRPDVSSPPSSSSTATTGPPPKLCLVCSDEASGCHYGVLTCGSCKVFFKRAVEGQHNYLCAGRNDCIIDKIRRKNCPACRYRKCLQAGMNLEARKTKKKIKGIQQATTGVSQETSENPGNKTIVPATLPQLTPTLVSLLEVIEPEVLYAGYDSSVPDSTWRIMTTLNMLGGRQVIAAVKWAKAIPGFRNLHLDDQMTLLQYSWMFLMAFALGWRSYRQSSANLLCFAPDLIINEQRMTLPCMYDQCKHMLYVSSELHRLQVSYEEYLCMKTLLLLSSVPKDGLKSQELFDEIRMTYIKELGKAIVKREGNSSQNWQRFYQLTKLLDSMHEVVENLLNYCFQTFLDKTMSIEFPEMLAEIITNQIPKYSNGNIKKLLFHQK
Sequence of Cytochrome P450 3A4 (Homo sapiens) (P08684 whole entry, looked up): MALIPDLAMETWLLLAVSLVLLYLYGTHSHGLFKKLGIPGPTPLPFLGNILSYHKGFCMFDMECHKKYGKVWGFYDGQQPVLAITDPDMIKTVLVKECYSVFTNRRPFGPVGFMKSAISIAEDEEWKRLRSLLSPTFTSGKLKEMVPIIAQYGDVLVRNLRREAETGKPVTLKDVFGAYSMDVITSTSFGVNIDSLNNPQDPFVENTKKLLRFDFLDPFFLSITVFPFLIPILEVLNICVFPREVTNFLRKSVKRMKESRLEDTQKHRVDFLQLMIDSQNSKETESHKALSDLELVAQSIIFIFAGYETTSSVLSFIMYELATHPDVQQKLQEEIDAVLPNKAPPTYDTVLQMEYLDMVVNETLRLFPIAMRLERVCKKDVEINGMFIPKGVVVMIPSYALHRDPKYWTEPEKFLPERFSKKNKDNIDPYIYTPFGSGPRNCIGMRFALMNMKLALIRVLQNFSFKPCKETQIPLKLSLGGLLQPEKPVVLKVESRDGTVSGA
Sequence of Guanine nucleotide-binding protein G(i) subunit alpha-1 (Homo sapiens) (P63096 whole entry, looked up): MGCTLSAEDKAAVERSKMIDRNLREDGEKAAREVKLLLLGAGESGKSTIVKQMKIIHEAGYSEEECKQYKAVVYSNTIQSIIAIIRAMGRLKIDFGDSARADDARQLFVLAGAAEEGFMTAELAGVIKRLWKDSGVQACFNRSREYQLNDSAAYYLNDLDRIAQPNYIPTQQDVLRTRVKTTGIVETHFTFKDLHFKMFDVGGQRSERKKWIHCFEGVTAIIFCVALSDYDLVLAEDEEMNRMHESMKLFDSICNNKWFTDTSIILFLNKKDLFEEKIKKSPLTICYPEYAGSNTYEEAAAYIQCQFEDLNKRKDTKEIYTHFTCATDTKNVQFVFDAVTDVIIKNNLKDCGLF
Sequence of Alpha-galactosidase A (Homo sapiens) (P06280 whole entry, looked up): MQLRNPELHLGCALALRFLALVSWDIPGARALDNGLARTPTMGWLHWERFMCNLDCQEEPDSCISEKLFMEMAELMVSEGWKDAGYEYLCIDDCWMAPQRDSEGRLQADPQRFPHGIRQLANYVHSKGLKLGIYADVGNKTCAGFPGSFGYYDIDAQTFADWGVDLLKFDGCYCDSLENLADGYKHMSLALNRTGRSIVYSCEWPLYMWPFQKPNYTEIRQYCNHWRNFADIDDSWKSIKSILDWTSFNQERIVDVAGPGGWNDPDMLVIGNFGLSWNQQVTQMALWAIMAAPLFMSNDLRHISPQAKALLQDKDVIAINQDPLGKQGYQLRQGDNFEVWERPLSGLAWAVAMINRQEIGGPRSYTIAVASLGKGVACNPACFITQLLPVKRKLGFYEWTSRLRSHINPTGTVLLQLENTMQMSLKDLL
Sequence of DNA repair nuclease/redox regulator APEX1 (Homo sapiens) (P27695 whole entry, looked up): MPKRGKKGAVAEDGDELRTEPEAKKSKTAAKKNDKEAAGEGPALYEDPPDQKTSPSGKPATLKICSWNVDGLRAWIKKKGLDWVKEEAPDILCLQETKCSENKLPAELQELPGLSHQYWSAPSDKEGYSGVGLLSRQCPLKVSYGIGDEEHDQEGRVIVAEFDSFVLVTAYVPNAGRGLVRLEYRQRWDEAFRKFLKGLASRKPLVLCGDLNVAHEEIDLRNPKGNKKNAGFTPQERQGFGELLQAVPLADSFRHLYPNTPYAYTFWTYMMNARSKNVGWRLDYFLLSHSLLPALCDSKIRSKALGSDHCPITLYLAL
Sequence of 3',5'-cyclic-AMP phosphodiesterase 4B (Homo sapiens) (Q07343 whole entry, looked up): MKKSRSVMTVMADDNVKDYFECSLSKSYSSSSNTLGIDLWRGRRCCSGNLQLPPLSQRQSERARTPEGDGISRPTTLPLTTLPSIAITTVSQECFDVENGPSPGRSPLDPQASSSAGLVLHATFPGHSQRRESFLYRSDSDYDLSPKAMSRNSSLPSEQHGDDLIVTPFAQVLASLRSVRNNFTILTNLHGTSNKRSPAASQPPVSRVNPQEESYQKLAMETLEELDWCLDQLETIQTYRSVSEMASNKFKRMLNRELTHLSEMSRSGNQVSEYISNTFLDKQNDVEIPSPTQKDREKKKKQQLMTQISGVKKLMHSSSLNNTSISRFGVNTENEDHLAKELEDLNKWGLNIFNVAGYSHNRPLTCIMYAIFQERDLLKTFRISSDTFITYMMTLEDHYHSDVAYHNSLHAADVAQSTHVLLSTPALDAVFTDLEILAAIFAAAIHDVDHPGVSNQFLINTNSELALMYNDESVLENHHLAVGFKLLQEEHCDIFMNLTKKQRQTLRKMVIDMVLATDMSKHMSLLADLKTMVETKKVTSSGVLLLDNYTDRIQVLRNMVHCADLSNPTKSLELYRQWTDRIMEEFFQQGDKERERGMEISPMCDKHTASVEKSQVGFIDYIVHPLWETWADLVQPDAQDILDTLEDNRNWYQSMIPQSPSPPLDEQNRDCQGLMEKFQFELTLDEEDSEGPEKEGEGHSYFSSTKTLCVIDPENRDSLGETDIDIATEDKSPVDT
Sequence of Pyruvate kinase (Leishmania mexicana) (Q27686 2-499 E452W): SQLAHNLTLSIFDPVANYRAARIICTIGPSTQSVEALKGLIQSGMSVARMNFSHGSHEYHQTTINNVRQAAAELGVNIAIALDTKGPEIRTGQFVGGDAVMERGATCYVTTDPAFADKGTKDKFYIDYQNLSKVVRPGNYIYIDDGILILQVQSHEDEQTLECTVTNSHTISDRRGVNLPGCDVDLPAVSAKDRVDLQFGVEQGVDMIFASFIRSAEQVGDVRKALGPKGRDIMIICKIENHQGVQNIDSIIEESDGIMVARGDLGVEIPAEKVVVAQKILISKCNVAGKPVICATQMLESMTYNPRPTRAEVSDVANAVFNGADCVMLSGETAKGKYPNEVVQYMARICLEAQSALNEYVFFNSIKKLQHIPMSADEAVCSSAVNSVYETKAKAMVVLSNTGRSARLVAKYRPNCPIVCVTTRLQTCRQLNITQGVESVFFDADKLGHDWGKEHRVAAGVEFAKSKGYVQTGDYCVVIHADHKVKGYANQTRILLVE
Sequence of Cytochrome P450 1A2 (Homo sapiens) (P05177 whole entry, looked up): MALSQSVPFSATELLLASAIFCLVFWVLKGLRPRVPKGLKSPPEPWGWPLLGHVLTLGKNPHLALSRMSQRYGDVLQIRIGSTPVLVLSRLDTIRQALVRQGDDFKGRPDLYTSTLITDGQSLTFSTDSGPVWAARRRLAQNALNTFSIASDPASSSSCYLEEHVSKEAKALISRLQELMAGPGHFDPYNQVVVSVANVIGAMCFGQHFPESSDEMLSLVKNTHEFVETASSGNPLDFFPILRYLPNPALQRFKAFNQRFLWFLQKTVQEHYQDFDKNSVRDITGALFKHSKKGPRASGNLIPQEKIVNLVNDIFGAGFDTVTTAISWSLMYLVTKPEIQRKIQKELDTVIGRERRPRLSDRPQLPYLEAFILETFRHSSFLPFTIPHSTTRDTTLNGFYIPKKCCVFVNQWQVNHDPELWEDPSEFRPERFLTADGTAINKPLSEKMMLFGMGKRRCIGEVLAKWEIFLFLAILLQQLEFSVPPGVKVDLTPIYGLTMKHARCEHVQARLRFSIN
Sequence of Pyruvate kinase PKM (Homo sapiens) (P14618 whole entry, looked up): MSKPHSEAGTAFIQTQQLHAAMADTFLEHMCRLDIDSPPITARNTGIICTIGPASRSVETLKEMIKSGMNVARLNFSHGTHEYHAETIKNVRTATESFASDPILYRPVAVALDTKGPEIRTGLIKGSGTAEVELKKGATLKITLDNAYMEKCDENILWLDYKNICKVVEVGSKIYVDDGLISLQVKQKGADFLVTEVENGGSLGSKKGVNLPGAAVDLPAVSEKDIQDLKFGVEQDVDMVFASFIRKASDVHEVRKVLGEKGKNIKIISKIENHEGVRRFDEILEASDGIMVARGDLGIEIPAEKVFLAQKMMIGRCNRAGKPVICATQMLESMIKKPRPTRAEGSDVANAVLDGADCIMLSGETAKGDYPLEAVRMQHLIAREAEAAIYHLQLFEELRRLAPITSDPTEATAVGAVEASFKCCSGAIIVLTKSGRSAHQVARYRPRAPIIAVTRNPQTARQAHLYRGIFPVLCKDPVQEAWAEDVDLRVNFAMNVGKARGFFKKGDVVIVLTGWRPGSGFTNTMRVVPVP

For `CC(C)=CCC/C(C)=C/CC/C(C)=C/CSc1ccccc1C(=O)O`, the activity change, negative = inhibition [1] was 14.1%, the Potency [2] was 12.6 µM (active) and the activity, negative = inhibition [3] was 1.75%. The Potency [4] was greater than 46 µM, the Potency [5] was greater than 46 µM and the Potency [6] was “inactive”. The Potency [7] was “inactive”, the outcome [8] was “inactive” and the Potency [9] was “inactive”. The Potency [10] was “inactive”, the outcome [11] was “inactive” and the outcome [12] was “inactive”. The outcome [13] was “inactive”, the outcome [14] was “inactive” and the Potency [15] was “inactive”. The Potency [16] was “inactive”, the Potency [17] was 11.2 µM (active) and the Potency [18] was “inactive”. For the same molecule, the Potency [19] was “inactive”.
